# The list is not random: actives were taken first. Their share in the collection is about 2.8%.
# Beta2AR agonist: beta2AR agonists driving receptor internalization, primary screen, cell-based, FAP fluorogen, flow cytometry; Beta-2 adrenergic receptor (Homo sapiens), P07550; Am2.2-beta2AR cells; response, % (concentration not given with the values); hit rate 0.43% among 340,000; AID 504454, 2011;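 active means response above a set limit, near 3 SD of response in nonfluorescent compounds, cut at about 42% in these data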
# Target sequence (P07550 whole entry, looked up): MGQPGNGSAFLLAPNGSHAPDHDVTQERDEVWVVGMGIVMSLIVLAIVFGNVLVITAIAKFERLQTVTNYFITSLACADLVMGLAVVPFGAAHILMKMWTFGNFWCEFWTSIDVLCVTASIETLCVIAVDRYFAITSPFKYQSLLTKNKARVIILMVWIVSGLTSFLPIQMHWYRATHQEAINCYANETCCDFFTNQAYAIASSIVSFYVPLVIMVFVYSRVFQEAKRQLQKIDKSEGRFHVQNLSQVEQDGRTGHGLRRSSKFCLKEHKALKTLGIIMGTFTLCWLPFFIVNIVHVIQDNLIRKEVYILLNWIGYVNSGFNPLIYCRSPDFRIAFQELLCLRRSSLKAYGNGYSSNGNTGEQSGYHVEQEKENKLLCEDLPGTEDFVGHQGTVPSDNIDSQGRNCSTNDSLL
# KKLEB cytotox: cytotoxicity in KKLEB CF airway cells, primary screen, cytotoxicity control for CF NF-kB inhibitor project, cell-based, uHTS, fluorescence assay plates | hit rate 0.36% among 360,000 | activity change (cytotoxicity), % at 5 µM | KKLEB CF airway cells viability, ATPlite luminescence, overnight; active compounds read low; cells stimulated with P. aeruginosa culture filtrate;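 active means corrected activity change at or below -50% at 5 µM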
# MITF TRPM1 inh: inhibitors of MITF-dependent TRPM1 promoter reporter, primary screen, cell-based, SK-MEL-5, single point, luciferase | SK-MEL-5 TRPM1 promoter luciferase, 24 h | inhibition, % at 12.5 µM | hit rate 0.83% among 330,000;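 active means mean inhibition across replicates of 60% or more, whatever share of single replicates reaches that level; inconclusive means some that reach 60%, reason not given; inactive means mean inhibition across replicates below 60%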
# Peg3 prom inh: Peg3 promoter-driven luciferase inhibitors, primary screen, cell-based, HeLa, luciferase luminescence; HeLa PEG-Prom luciferase reporter, overnight; inhibition, % at 20 µM; hit rate 1.7% among 360,000; AID 588405, 2011;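 active means inhibition of at least 50% at 20 µM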
# CF NFkB block: inhibitors of PAF-induced NF-kB signaling, primary screen, cell-based, GFP fluorescence, uHTS; AID 588850, 2011; hit rate 0.86% among 360,000; inhibition, % at 5 µM; KKLEB NF-kB-GFP reporter, GFP fluorescence overnight;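 active means at least 50% inhibition at 5 µM, scaled per plate between neutral and stimulator controls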;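 further: PAF is a Pseudomonas aeruginosa culture filtrate used as stimulus; plate controls were PAF-stimulated DMSO wells for no effect and unstimulated DMSO wells for full effect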
# HIF-2a inh: HIF-2a reporter inhibitors, primary screen, luminescence, 786-0 RCC cells. 786-0 RCC cells HIF-2a reporter, luciferase luminescence, overnight. inhibition, % at 18.8 µM. hit rate 0.72% among 360,000;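 active means inhibition of the luminescence signal of 40% or more relative to plate controls, in a single-dose primary screen at 18.75 µM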
# Mdm2 MdmX conf: retested Mdm2-MdmX interaction blockers, confirmation, cell-based, luminescence, single concentration, set 2; shares compounds with HIF-2a inh; SaOS-2 split-luciferase Mdm2/MdmX complementation; inhibition, % at 8 µM; hit rate 99% among 740;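 active means mean inhibition of the luminescence signal across two replicates at or above 26 percent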
# HIF-2a inh conf: HIF-2a reporter inhibitor retest, confirmation, luminescence, 786-0 RCC cells. shares compounds with HIF-2a inh. HIF-2a luciferase reporter luminescence, overnight. inhibition, % at 18.8 µM. hit rate 56% among 1,800. AID 651580, 2012;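 active means mean inhibition across four replicates of at least 40 percent at the single tested concentration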
# HIF-1a cs: HIF-1a luciferase reporter signal reduction – MiaPaCa-2 cells, single concentration, counter-screen for HIF-2a inhibitor project, confirmation; shares compounds with HIF-2a inh; MiaPaCa-2 HIF-1a luciferase reporter, desferoxamine, overnight; inhibition, % at 18.8 µM; hit rate 72% among 1,800;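 active means mean inhibition of the reporter signal across four replicates at the single tested dose of 50% or more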
# Starred values were filed as active, the others as inactive; ? = inconclusive; nt = not tested or not shown.
SMILES,Beta2AR agonist,KKLEB cytotox,MITF TRPM1 inh,Peg3 prom inh,CF NFkB block,HIF-2a inh,HIF-2a inh conf,HIF-1a cs,others
COc1cc(/C=C(/C(=O)c2cccs2)c2nc3ccccc3[nH]2)ccc1O,2.5,-2.5,46.4,103.2*,33.8,67.6*,9.1,103.7*,
NC(=O)C1CCN(c2nc(-c3ccccc3)nc3c2oc2ccccc23)CC1,-2.6,-3.4,10.4,26.8,-74.9,-13.2,nt,nt,
O=C(CN1C(=O)c2ccccc2S1(=O)=O)c1ccc(F)cc1,-3.6,8.2,39.4,57.5*,-14.0,57.4*,64.1*,59.3*,
O=C(Cc1ccccc1)NNc1c2ccccc2nc2ccccc12,-9.7,-1.5,13.8,10.5,-44.7,7.1,nt,nt,
C=CCN(Cc1ccc(Br)s1)C(=O)c1ccc(OCc2c(C)noc2C)cc1,nt,2.7,nt,23.3,-10.6,14.7,nt,nt,
O=C(CN1C(=O)c2ccccc2S1(=O)=O)c1ccc(Cl)cc1Cl,2.3,3.3,87.0*,16.3,13.6,54.9*,82.4*,89.8*,
COc1ccc(-c2cc(-c3ccccc3)c(C#N)c(S(C)(=O)=O)n2)cc1,9.6,-19.1,19.0,104.4*,33.4,88.4*,13.6,85.1*,
NNc1ccc2c(C(F)(F)F)cc(C(F)(F)F)nc2n1,-0.2,6.6,-5.2,-6.5,-2.3,-59.6,nt,nt,
COc1cc(CNCCN2CCOCC2)ccc1OCc1cccc(Cl)c1,2.7,-4.6,-21.5,-3.1,-3.9,-12.5,nt,nt,
COC(=O)/C(=C\c1ccc(O)cc1)c1nc2ccccc2[nH]1,-2.3,5.6,-1.3,-99.3,-3.8,-105.0,nt,nt,
CN(C)CCCNC(=O)c1ccc(-c2nc(-c3ccc(Cl)cc3)cs2)cc1,24.0,-24.4,82.7*,103.1*,6.5,88.5*,-175.2,106.2*,
CC(=NNC(=S)Nc1cccc(Cl)c1)c1ccccn1,4.0,-14.3,33.3,93.3*,12.2,72.3*,-166.8,39.5,
COc1cc(F)ccc1-c1csc(C(C)(O)c2ccc(F)c(F)c2)n1 (stereo not drawn),nt,-9.9,nt,5.6,13.1,9.6,nt,nt,
CCOc1cccc2sc(N(CCCN(C)C)C(=O)c3ccc(C(=O)c4ccccc4)cc3)nc12,30.1,-12.2,11.6,30.4,28.3,-6.3,nt,nt,
CCCc1nc2oc3c(NCC4CCCO4)ncnc3c2c2c1COC(C)(C)C2 (stereo not drawn),-6.2,-29.4,4.9,27.0,27.3,9.8,nt,nt,
Oc1ccc(N=Nc2ccc3c(c2)OCCO3)c2cccnc12,12.4,-2.8,64.7*,-6.3,-2.6,26.1,nt,nt,Mdm2 MdmX conf=88.7*
O=S(=O)(/C(=C/c1ccc(C(F)(F)F)cc1)c1nc2ccccc2[nH]1)c1ccccc1,22.0,-64.2*,90.5*,106.2*,83.5*,89.9*,98.9*,107.1*,
CSc1nnc(-c2sc3cc(C(F)(F)F)cnc3c2-c2ccccc2)n1C,3.7,-3.4,31.9,27.4,15.6,41.4*,11.5,54.6*,
CNc1nc(Cl)nc2c1ncn2-c1ccccc1,-5.8,-15.8,20.6,-3.6,21.6,-51.1,nt,nt,
COC(=O)c1ccc(/C=C(\C#N)C(=O)NC(C)c2ccccc2)cc1 (stereo not drawn),14.6,-13.1,81.3*,104.0*,76.6*,66.7*,48.3*,105.1*,
Cc1ccc(N(CC(=O)NCCc2ccc(F)cc2)S(=O)(=O)c2ccc(Cl)c([N+](=O)[O-])c2)c(C)c1,31.0,-2.3,47.9,104.0*,-0.8,92.2*,32.1,107.7*,
O=C(N[C@H]1CC[C@H](CCNS(=O)(=O)c2ccc(Cl)cc2)O[C@@H]1CO)c1cccc(F)c1,nt,nt,nt,nt,nt,-4.5,nt,nt,
C=CC(=O)Nc1ccc(Nc2nc(NC3CCC(N(C)C)CC3)nc3c2ncn3C(C)C)cc1 (stereo not drawn),-1.3,-73.5*,86.5*,107.1*,94.0*,75.6*,nt,nt,Mdm2 MdmX conf=103.0*
CCOc1ccc(CCN2C(=S)N([C@@H](Cc3ccc(O)cc3)CN3CCC[C@@H]3CN3C(=S)NC[C@@H]3Cc3ccccc3)C[C@@H]2Cc2ccc(O)cc2)cc1,nt,-13.5,nt,20.8,48.2,-38.3,nt,nt,
COCC(O)Cn1ccnc1N=Nc1ccccc1 (stereo not drawn),nt,-3.4,nt,-18.2,-9.7,-51.5,nt,nt,
SMILES,Beta2AR agonist,KKLEB cytotox,MITF TRPM1 inh,Peg3 prom inh,CF NFkB block,HIF-2a inh,HIF-2a inh conf,HIF-1a cs,others
O=c1c(CO)cc(CO)cc(CO)c1O,-6.9,1.5,0.7,-11.2,-12.6,0.5,nt,nt,
C/C(=N\Nc1cc(C)nc(-c2ccccc2O)n1)c1ccccc1O,-1.6,-18.9,-14.0,27.4,80.4*,-50.6,nt,nt,Mdm2 MdmX conf=72.8*
Cc1ccc(C(=O)NC(C#N)=C(Cl)Cl)cc1,nt,nt,nt,nt,nt,nt,nt,nt,Mdm2 MdmX conf=103.2*
COC(=O)c1ccc(-c2nn(C)c(=O)c3ccccc23)cc1,-1.8,3.0,4.9,2.0,-1.6,7.6,nt,nt,
CCOc1ccc(OCc2cccc(C(=O)N3CCCCCC3)c2)cc1,-13.1,-7.4,52.2,-85.9,10.1,44.4*,28.3,-70.5,
Cc1ccc(-c2nnc(SCc3ccc(C#N)cc3)n2Cc2ccco2)cc1,-3.3,-8.4,14.1,34.8,-27.2,38.5,nt,nt,
Cn1nnnc1Sc1ncnc2scc(Br)c12,15.8,-42.2,-17.4,103.8*,77.7*,96.4*,65.2*,105.2*,
COC(=O)CSc1ccccc1C(=O)OC,7.4,6.6,10.6,-1.4,-1.9,0.1,nt,nt,
Cc1ccccc1C(=O)N1CCN(c2ccc(NC(=O)c3ccc([N+](=O)[O-])o3)cc2)CC1,17.8,-19.5,80.5*,100.9*,64.0*,96.0*,-0.2,100.5*,
O=C1Nc2cc(C(=O)NCCCN3CCOCC3)ccc2S/C1=C/c1ccccc1F,-7.4,-8.3,-0.5,16.1,12.5,-2.7,nt,nt,
CC1=CC(C)(C)Nc2ccc(OC(=O)C(C)N3C(=O)c4ccccc4C3=O)cc21 (stereo not drawn),-7.7,-6.2,13.1,-17.8,7.8,78.2*,89.7*,93.7*,
N=c1n(CCN2CCCCC2)c2ccccc2n1CC(=O)c1ccc(Cl)c(Cl)c1,29.3,-18.8,nt,34.0,14.6,-27.8,nt,nt,
CC(=O)Nc1ccc(Nc2cc(N3CCOCC3)c3nonc3c2[N+](=O)[O-])cc1,-0.9,-10.3,13.5,14.2,-3.3,41.9*,5.0,76.5*,
O=CNc1cc(-c2ccoc2)cn2c(-c3ccc(F)cc3)cnc12,nt,0.6,nt,1.6,-10.2,9.6,nt,nt,

# Assay outcomes from PubChem.
